# Assay outcomes as filed in PubChem.
# hcDAF12 agonist – H. contortus DAF-12 activation, primary screen; HEK293 hcDAF-12 lit1-tk-luc reporter, luminescence; 0% DMSO, 100% Δ7-dafachronic acid; activation, % at 6.8 µM; hit rate 1.4% among 370,000;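 active = activation above the mean of all tested compounds plus 3 SD, cut at about 5.5% in these data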
# DAX1 inh-1 – inhibits human nuclear receptor DAX1. hit rate 0.99% among 340,000. P51843. inhibition, % at 6.75 µM. HEK293 Gal4-DAX1 luciferase reporter, luminescence;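 active = inhibition above the mean over all tested compounds plus 3 SD, cut at about 4.2% in these data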;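 note: inhibition shows as a rise in luminescence from relieved DAX1 repression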
# hgDAF12 agonist – activates the H. glycines DAF-12 receptor ligand-binding domain; HEK293 GAL4-hgDAF12 UAS-luciferase reporter, agonist luminescence; normalized to butyrate control; activation, % at 6.8 µM; hit rate 1.8% among 370,000;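 active = activation above a cutoff set at the mean of all screened compounds plus 3 SD, cut at about 10% in these data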
# ssDAF-12 act – activates DAF-12 receptor from parasite S. stercoralis | hit rate 1% among 370,000 | AID 652126 | activation, % at 6.8 µM | HEK293 ssDAF-12/GRIP1 lit1-tk-luc reporter, luminescence; % of 3 µM dafachronic acid response;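 active = activation above the mean over all tested compounds plus 3 SD, cut at about 0.9% in these data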
# AHR activator – activators of human aryl hydrocarbon receptor; P35869; hit rate 2.5% among 320,000; activation, % at 5 µM; AHR-responsive luciferase reporter cells, luminescence; in the data active = activation above about 47%
# DAX1 inh-2 – inhibitors of DAX1 repression of SF-1 activated StAR promoter; HEK293T StAR-luciferase reporter, SF-1/DAX-1 repression relief; inhibition, % at 6.8 µM; hit rate 1.1% among 370,000; AID 652010;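 active = inhibition above the mean over all tested compounds plus 3 SD, cut at about 3.6% in these data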;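 note: higher inhibition means more luminescence from relief of DAX-1 repression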
# A number is an active result; - = inactive; . = no result shown. Sampled rows, rich in hits. Any-hit rate of the full collection: about 5.7%.
SMILES,hcDAF12 agonist,DAX1 inh-1,hgDAF12 agonist,ssDAF-12 act,AHR activator,DAX1 inh-2
Cc1cc(C(=O)OCC(=O)NCCc2ccccc2)c(C)o1,-,5.1,-,-,-,-
CCCCc1nc2cc(C(=O)N3CCCCC3CC(=O)OCC)ccc2o1 (centres undefined),-,-,-,-,-,-
Cc1ccc2nc(-c3ccc(-c4ccccn4)s3)cn2c1,-,-,11.7,-,-,-
CC1CCCCC1NC(=O)CCCCCn1c(=S)[nH]c2ccsc2c1=O (centres undefined),-,-,-,-,-,-
COc1ccccc1NC(=O)C(=O)NCCCN1CCCC1=O,-,-,-,-,-,-
C/C(=N\Nc1ccc(S(=O)(=O)Nc2ccccc2)cc1[N+](=O)[O-])c1ccncc1,-,.,-,-,-,-
NC(=O)c1c(NC(=O)CCCn2cnc([N+](=O)[O-])n2)sc2c1CCCC2,-,-,-,-,-,-
Clc1nc2c(-c3ccccc3)nnn2c2ccccc12,-,-,-,-,52.5,-
COc1ccc(OC)c2sc(NC(=O)CCSc3ccccc3)nc12,-,-,-,-,59,-
Cc1ccc(CSCCNC(=O)c2cccc([N+](=O)[O-])c2)cc1,-,-,-,-,-,-
CCCC(=O)N(c1ccc(OCC)cc1)C1C=CS(=O)(=O)C1 (centres undefined),-,-,-,-,-,-
CC1CCN(C(=O)Cn2nnc(-c3cccs3)n2)CC1,-,6.0,-,-,-,3.6
CCCn1c(NC(=O)c2ccc(C)cc2)nc2ccccc21,-,-,-,-,49,-
Cc1ccc(C(=O)Nc2ccccc2)cc1S(=O)(=O)N1CCN(C)CC1,-,-,-,-,-,-
COc1ccc(N2CCC(CNC(=O)Nc3ccccc3)C2)cc1 (centres undefined),-,-,-,-,-,-
Cc1cnc(NC(=O)CCN2C(=O)C3CCCCC3C2=O)s1 (centres undefined),-,6.7,-,-,-,-
Cc1ccc(C(=O)NNC(=O)c2ccc(NC(=O)C(C)(C)C)cc2)cc1,-,-,-,-,-,-
Cc1nn(CC(=O)OC(C)C(=O)Nc2ccccc2[N+](=O)[O-])c(C)c1[N+](=O)[O-] (centres undefined),-,-,-,3.5,-,-
CCOC(=O)c1[nH]c(=O)[nH]c1CSc1nc(C)cc(C)n1,-,-,-,-,48,-
FC(F)(F)c1ccc(-n2cnc3ccccc32)nc1,-,-,-,-,65,-
COc1ccc(NC(=S)Nc2cccc3cnccc23)cc1,-,-,-,-,-,-
CC(C)Oc1cccc(C(=O)Nc2nnc([C@@H]3C[C@H](O)[C@@H](CO)O3)s2)c1,-,.,-,1.0,.,-
CC1CC(=O)NC(=O)N1Cc1ccccc1 (centres undefined),-,-,-,-,.,-
COc1ccc(C)cc1N(C(=O)c1cccc(F)c1)c1nc2ccccc2s1,6.5,-,-,-,-,-
O=C1C(=O)N(c2ccc(O)cc2)C(c2ccccc2[N+](=O)[O-])/C1=C(\O)c1ccccc1 (centres undefined),-,-,-,2.2,-,-
SMILES,hcDAF12 agonist,DAX1 inh-1,hgDAF12 agonist,ssDAF-12 act,AHR activator,DAX1 inh-2
COC(c1ccccc1)(c1ccccc1)C(Oc1nccc(C)n1)C(=O)O (centres undefined),-,-,-,-,-,-
COc1ccc(C)cc1Nc1n[n+](-c2ccccc2)c(-c2ccc(SC)cc2)s1,-,-,11.5,-,72.7,-
CCOc1cc(N2CCOCC2)c(OCC)cc1NC(=O)CC12CC3CC(CC(C3)C1)C2,-,-,-,-,-,-
COc1cc(NC(=O)C2CCCO2)c(OC)cc1Cl (centres undefined),-,-,-,-,-,-
CCN(CC)S(=O)(=O)c1ccc(N2CC(C(=O)NCc3ccc4c(c3)OCO4)CC2=O)cc1 (centres undefined),-,-,-,-,-,-
CC(=O)NCCc1ccc(C(=O)CSc2nnc(C3CC3)n2C2CC2)cc1,-,-,-,-,-,4.5
C/C(=N\Nc1nc(-c2ccccc2)cs1)c1cccs1,-,-,-,-,-,-
COc1nc(C)nc2c1sc1nc3c(cc12)COC(C)(C)C3,-,-,13.0,-,-,3.9
Cc1ccsc1/C=N/Nc1nc(=O)[nH]nc1C,-,-,15.7,-,-,-
Cn1cncc1C#Cc1ccc2cc(CCO)oc(=O)c2c1,-,-,-,-,48.5,-
O=Cc1c(SCCO)nc2ccccn2c1=O,-,-,-,-,-,-
O=C1C=C(N2CCOCC2)C2(CCCCC2)O1,-,5.2,-,-,-,-
CCN1CC2([N+](=O)[O-])CC=C(OC)C([N+](=O)[O-])(C1)C2 (centres undefined),-,-,-,-,-,-
C=CCNC(=O)/C(C#N)=C/c1ccccc1OCc1ccc(C(=O)OC)cc1,-,-,-,-,-,-
O=[N+]([O-])c1ccc2nc(SCc3cn4ccccc4n3)[nH]c2c1,-,-,-,-,-,-
CCOc1ccc(NC(=O)c2cccc(NC(C)=O)c2)cc1S(=O)(=O)N1CCCC1,-,-,-,-,.,-
Cc1[nH]n(-c2ccccc2)c(=O)c1C=NC1CCCCCC1,-,5.5,-,-,-,-
COC(=O)c1ccc(NC(=O)c2ccc3nccnc3c2)cc1,-,-,-,-,-,-
COc1ccc(C(=O)ON=C2C=C(C)C(=O)C(C)=C2)cc1,-,-,-,-,-,-
O=C1N=C(N2CCOCC2)S/C1=C\c1ccc(-c2ccccc2Cl)o1,-,-,-,-,50,-
COc1ccc(NC(=O)CN(C)C(=O)Cc2c[nH]c3ccccc23)cc1,6.4,-,-,-,-,-
COc1cc(/C=N/N=C2/C(=O)Nc3ccccc32)ccc1O,-,-,-,-,-,-
COc1ccc(C(CNC(=O)c2cccc(S(=O)(=O)Nc3ccccc3OC)c2)N2CCOCC2)cc1 (centres undefined),-,-,-,-,-,-
Cn1c(SCC(=O)NCC2CCCO2)ncc(C(=O)Nc2ccc(F)cc2)c1=O (centres undefined),-,-,-,-,51,-
C=CCNC(=S)N(C)[C@H]1C[C@H]2c3[nH]c4cccc(-c5cccc(F)c5)c4c3CCN2C(=O)[C@H]1[C@H](C)O,-,.,-,-,.,-
SMILES,hcDAF12 agonist,DAX1 inh-1,hgDAF12 agonist,ssDAF-12 act,AHR activator,DAX1 inh-2
COC(=O)CC[C@@H](C(=O)O)N1C(=O)c2ccccc2C1=O,-,-,-,-,-,-
CCC(C)(C)C1CCC2(CC1)NC(=S)N(c1ccccc1)N2 (centres undefined),-,-,-,-,-,-
O=C(NCc1ccc(Cl)cc1)C(=O)NCC1OCCN1C(=O)c1cccs1 (centres undefined),6.2,-,-,-,-,-
CC(=O)c1ccc(OCc2cc(C(=O)N(C)Cc3ccccn3)no2)cc1,-,-,-,1.0,.,4.0
COc1ccc(/C=C2\CCc3c2nc2ccccc2c3C(=O)O)cc1OC,-,-,-,-,-,4.3
CC(=O)C1=C(O)C(=O)N(CCc2c[nH]c3ccccc23)C1c1cccc(O)c1 (centres undefined),5.7,-,-,-,-,-
CC1CCc2nn(CC(=O)N3CCc4ccccc43)cc2C1 (centres undefined),-,4.6,-,-,-,-
CSc1ccc(/C=C(/NC(=O)c2ccc(C)cc2)C(=O)Nc2cccc(F)c2)cc1,6.3,-,-,-,-,-
